Bioassay records (PubChem)
JMJD2E inh = qHTS Assay for Inhibitors of Human Jumonji Domain Containing 2E (JMJD2E). Lysine-specific demethylase 4E (Homo sapiens), B2RXH2. JMJD2E catalytic domain, FDH-coupled NADH fluorescence (FDH is formaldehyde dehydrogenase). Potency, µM (titrated, usually from 57.1 µM), inactives show at the highest dose activity change, negative = inhibition, hits mostly inhibitors. 230,000 tested, 1.6% active;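 further: 0% = wells with enzyme and -100% = buffer wells without enzyme; nearly all actives have a fitted effect of over 50% in size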
Target sequence (B2RXH2 1-337 limits assumed): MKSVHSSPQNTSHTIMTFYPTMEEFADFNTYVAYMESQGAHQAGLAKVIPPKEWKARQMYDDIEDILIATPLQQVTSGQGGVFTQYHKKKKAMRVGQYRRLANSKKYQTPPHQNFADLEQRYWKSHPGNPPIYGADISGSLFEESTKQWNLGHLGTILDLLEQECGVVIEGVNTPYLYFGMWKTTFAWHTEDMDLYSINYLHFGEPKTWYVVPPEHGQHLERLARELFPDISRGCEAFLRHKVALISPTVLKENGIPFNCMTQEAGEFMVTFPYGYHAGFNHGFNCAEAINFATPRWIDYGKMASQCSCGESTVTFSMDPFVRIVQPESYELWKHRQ
ALDH1A1 inh = qHTS Assay for Inhibitors of Aldehyde Dehydrogenase 1 (ALDH1A1) | Potency, µM (top dose mostly 75.3 µM), without a hit: top-dose activity, negative = inhibition, actives largely listed as inhibitors | Purified ALDH1A1, NADH fluorescence, propionaldehyde substrate | Aldehyde dehydrogenase 1A1 (Homo sapiens), P00352 | 220,000 tested, 7.3% active;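 further: plate controls were no enzyme wells and a reference inhibitor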
LMNA splice mod = qHTS Assay for Modulators of Lamin A Splicing. Potency, µM (titrated, usually from 46.1 µM), inactives show top-dose ratio change, negative = inhibition, most hits filed as inhibitors. 200,000 tested, 0.01% active. HeLa LMNA splicing GFP/RFP minigene ratio, 48 h; active means well fitted inhibition curve with a large enough effect in the signal ratio, with a control signal flat, not every such curve was filed as active; inconclusive means small, poorly fitted or top-dose-only effect, or effect the other way, or a change in a side signal; the % refers to the signal ratio; further: on the % scale 0 is the no-effect control and ±100 the full control effect
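Read-out is the ratio of GFP to DsRed2 object intensity, acquired by 488 nm laser-scanning cytometry on HeLa lamin A-EGFP minigene reporter cells. Compound incubation 48 hrs at 37 °C in Opti-MEM with 2% FBS; DMSO 0.5% final.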
HTT cytoprotect = qHTS Multiplex Assay to Identify Dual Action Probes in a Cell Model of Huntington: Cytoprotection (ATP); PC12 HTT-Q103 induced, cytoprotection, ATP luminescence, 40 h; Potency, µM (series often up to 56.4 µM), inactives show cytoprotection (ATP increase), most hits filed as activators; 230,000 tested, 0.14% active; active means well fitted curve in the direction sought with a large enough effect; inconclusive means small, poorly fitted or top-dose-only effect, or another doubt; inactive means no such curve, though single readings can be large; an effect the other way counts as inactive or inconclusive; further: % of control where 0% means no effect; nearly all actives have a fitted effect of over 45% in size
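Compounds were screened for protection of PC12 cells against cell death after tebufenozide induction (100 nM final) of mutant Huntingtin exon 1 (Q103) fused to GFP.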
HPGD block = qHTS Assay for Inhibitors of HPGD (15-Hydroxyprostaglandin Dehydrogenase) | 15-hydroxyprostaglandin dehydrogenase [NAD(+)] (Homo sapiens), P15428 | purified HPGD, NADH fluorescence kinetic, PGE2 substrate | Potency, µM, without a hit: at the top dose activity change, negative = inhibition, hits mostly inhibitors | 150,000 tested, 4.3% active; further: on the % scale 0 is the no-effect control and ±100 the full control effect
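NADH formation kinetics: reaction with 30 uM PGE2 and 1 mM NAD+ (final), 20 nM enzyme, Tris-HCl pH 8 with Tween 20, after 15 min compound preincubation at room temperature. Fluorescence change, last versus first of five reads.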
HttQ103 aggreg = qHTS Multiplex Assay to Identify Dual Action Probes in a Cell Model of Huntington: Aggregate Formation (GFP). Potency, µM (doses to about 46.1 µM), without a hit: top-dose activity change, negative = inhibition, most hits filed as inhibitors. PC12 HttQ103-GFP aggregates, Acumen cytometry, 40 h. 220,000 tested, 1.1% active. AID 1688, 2009; active means well fitted curve in the direction sought with a large enough effect; inconclusive means small, poorly fitted or top-dose-only effect, or another doubt; inactive means no such curve, though single readings can be large; an effect the other way counts as inactive or inconclusive; further: on the % scale 0 is the no-effect control and ±100 the full control effect; nearly all actives have a fitted effect of over 60% in size
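PC12/HTTQ103-GFP, ecdysone-inducible; teb 100 nM; cpd qHTS titration; GFP aggregates read on laser cytometer, Ex 488/Em 500-530 nm.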
Numbers without * were called inactive; ? = inconclusive; . = not tested or not shown; [ ] = another dose, or the depositor's remark. An excerpt weighted towards active compounds, which were near 9.2% of everything screened. Unless noted, the call rests on the fitted dose curve; in most records, active means well fitted inhibition curve with a large enough effect (not every such curve was filed as active); inconclusive means small, poorly fitted or top-dose-only effect, or another doubt; inactive means no such curve, though single readings can be large or run the other way. Potency means the concentration at half of the fitted maximal effect.

SMILES	JMJD2E inh	ALDH1A1 inh	LMNA splice mod	HTT cytoprotect	HPGD block	HttQ103 aggreg
Cc1cccc(OCC(=O)NCC(=O)N/N=C/c2cc(Br)ccc2OCc2ccccc2)c1	-5.9%	-2.5%	?	.	-13.5%	-14.8%
Fc1ccccc1-c1csc(=Nc2cccnc2)n1CCCn1ccnc1	1.4%	?	-18.3%	3.2%[10 µM]	-9.9%	35.5µM*
CCN(C(=O)COc1cccc2cccnc12)C1CCS(=O)(=O)C1 (configuration not stated)	?	-10.6%	.	-6.8%[10 µM]	.	19.2%
COC(=O)C1CSc2[nH]c(=O)sc2C1c1ccccc1 (configuration not stated)	-2.6%	31.6µM*	4.7%	4.5%	-5.1%	11.8%
O=C(CSc1nnc(SCC(=O)NCc2ccc3c(c2)OCO3)s1)NCc1ccc2c(c1)OCO2	-2.8%	13.0%	-4.0%	4.9%	-3.6%	11.3%
Cc1ccc(OCCC(=O)OCC(=O)Nc2cc(S(=O)(=O)N(C)C)ccc2C)cc1	-4.7%	3.98µM*	-15.2%[46 µM]	-29.7%	.	5.1%
O=C(COc1ccc(OCc2ccccc2)cc1)NN=C1CCCC1	25.7%	8.91µM*	.	6.4%	.	-4.0%
O=[N+]([O-])c1cccc2cn[nH]c12	-2.9%	-4.5%	-0.3%	-27.6%	-7.3%	-5.7%
CC1(C)Cc2c(sc(NC(=O)C3CC(Cl)=CCC3C(=O)O)c2C#N)CO1 (configuration not stated)	6.8%	?	.	-14.0%[10 µM]	.	1.6%[9.22 µM]
C/C=C/CSc1nc2c(c(=O)[nH]c(=O)n2C)n1Cc1ccc(C)cc1	-8.0%	10µM*	1.8%	26.8%[10 µM]	17.8µM*	7.7%
CCOC(=O)c1ccc(NC(=O)c2oc(=O)c3ccccc3c2-c2ccccc2)cc1	.	.	-4.6%[46 µM]	.	.	.
COC(=O)C1(C)C=C2C(=C(c3ccccc3)C(=O)C2C)CN1 (configuration not stated)	-21.2%	?	.	-36.6%	-3.1%	.
O=C(C[n+]1cn(C(F)F)c2ccccc21)c1ccc(OC(F)F)cc1	-7.6%	9.46µM*	?	4.2%[10 µM]	.	?
O=C1/C(=C/c2cccnc2)Oc2cc(OS(=O)(=O)c3ccc(F)cc3)ccc21	?	8.91µM*	-8.2%	3.9%[10 µM]	15.8µM*	?
Nc1[nH]nc2nc3ccccc3cc12	6.6%	-0.7%	.	21.7%	.	-4.4%
O=c1c2cc(-c3ccccc3)sc2ncn1/N=C/c1ccco1	0.5%	?	-5.2%	-27.5%[10 µM]	?	3.0%[9.22 µM]
O=C(NCc1cccc2ccccc12)[C@H]1C[C@@H]1[C@H](NP(=O)(c1ccccc1)c1ccccc1)c1ccccc1	-28.4%	?	.	-35.2%	-38.8%	.
COc1ccc(-c2csc(N)n2)cc1F	1.6%	11.2µM*	7.5%[46 µM]	13.2%[10 µM]	.	18.2%
CC1=C(C#N)C(c2ccccc2)C2=C(N1)c1ccccc1C2=O (configuration not stated)	1.4%	12.6µM*	-2.0%	.	22.4µM*	-15.1%
CCN(CC)S(=O)(=O)c1cc(NS(=O)(=O)c2cc(Cl)ccc2Cl)ccc1C	3.0%	15.8µM*	?	-3.5%[0.074 µM]	-6.3%	-1.0%
CCOc1ccc(N(CC(=O)N2CCc3ccccc32)S(=O)(=O)c2c(C)noc2C)cc1	1.8%	-1.9%	-12.0%	-5.0%	-7.0%	-1.2%
Cn1nnc2c(NCc3c(F)cccc3F)ncnc21	.	.	-5.6%[46 µM]	.	.	.
Cn1cc(/C=C2\SC(=O)NC2=S)c2ccccc21	-4.1%	1.41µM*	.	-37.5%	.	?
